Screens: PubChem BioAssay, several laboratories
In the library only some 4% were active in any assay of this set; here they are far more common.
Gli-Sufu block: blocks Gli-Sufu signaling in a luciferase reporter. inhibition, % at 5 µM. 0.74% of 340,000 active. Sufu-KO-LIGHT fibroblasts, Gli luciferase reporter luminescence;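 active = inhibition above about 55%, limit read from the data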;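 also: 0% = DMSO-treated cells and 100% = wells with medium but no cells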
Mdm2 MdmX PPI: disrupts the human Mdm2-MdmX interaction. O15151+Q00987. AID 485346. SaOS-2 split-luciferase Mdm2/MdmX complementation, luminescence. inhibition, % at 8 µM. 3% of 330,000 active;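 active = inhibition of at least 50% at 8 µM in the primary screen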
Beta apoptosis: blocks beta cell apoptosis | protection from apoptosis, % (no concentration beside the values) | AID 435005 | 0.8% of 300,000 active | INS-1E cytokine-induced death, ATP luminescence, 48 h; percent of positive-control rescue, neutral wells zero;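 active = Every replicate reaches about 75%, or at least half do and their mean reaches it too, limit read from the data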;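 also: 0% = cytokine-treated negative control wells and 100% = positive control rescue; higher means more ATP so stronger rescue from cytokine killing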
697 NFkB inh: inhibitors of the PMA/ionomycin-induced NF-kB reporter in 697 B cells | 697 B-cell NF-kB luciferase reporter, 16 h | inhibition, % at 4 µM | 0.33% of 330,000 active; in the data active = inhibition above about 35%
Jurkat NFkB inh: inhibitors of the PMA/ionomycin-induced NF-kB reporter in Jurkat cells | PMA/ionomycin-induced NF-kB luciferase reporter, luminescence | inhibition, % at 4 µM | 0.53% of 330,000 active | AID 435003; in the data active = inhibition above about 50%
Starred values were filed as active, the others as inactive; · = no result shown.

SMILES	Gli-Sufu block	Mdm2 MdmX PPI	Beta apoptosis	697 NFkB inh	Jurkat NFkB inh
CC1CC(C)CC(C)C(O)C(C#N)=CC=CCC(C2CCCC2C(=O)O)OC(=O)CC(O)C(C)C1 (configuration not stated)	87.2*	·	·	·	·
Clc1ccc(C(Cn2ccnc2)OCc2csc3c(Cl)cccc23)c(Cl)c1 (configuration not stated)	34.5	32.0	86.5*	-10.6	37.6
Cc1ccc(-c2cc(-c3ccc(C)cc3)[n+](-c3ccc(C(=O)[O-])cc3)c(-c3ccc(C)cc3)c2)cc1	8.3	36.1	97.7*	-3.3	17.4
COc1cccc(NP(=O)(Oc2ccccc2Cl)Oc2ccccc2Cl)c1	0.1	-5.2	-2.8	-81.6	24.4
C[C@H]1CCC/C=C/[C@@H]2C[C@H](O)C[C@H]2[C@@H](O)/C=C/C(=O)O1	85.5*	·	·	·	·
CCCCCn1c(=O)c(C(=O)NCc2ccccc2Cl)c(O)c2ccccc21	·	27.5	100.5*	-4.6	-16.6
O=C1CC(c2ccccc2)CN1 (configuration not stated)	-3.0	11.4	-1.7	7.5	0.3
CNCC(=O)c1ccccc1	-14.0	9.3	-6.5	5.8	18.1
C[C@H]1[C@H](OC(=O)CCC(=O)NCc2ccc(C(=O)O)cc2)O[C@@H]2O[C@@]3(C)CC[C@H]4[C@H](C)CC[C@@H]1C24OO3	88.5*	26.7	29.9	14.8	9.0
CC1=Nc2ccccc2/C1=C/c1c(O)n(C)c(=O)[nH]c1=O	9.6	-5.0	-7.1	-33.0	-4.9
CN(C)C(=S)SSC(=S)N(C)C	68.0*	·	8.1	·	·
O=[N+]([O-])c1ccc(C[n+]2c(-c3ccccc3)cc(-c3ccccc3)cc2-c2ccccc2)cc1	28.2	-8.0	14.3	-92.3	-1.3
COc1cc(C2c3cc4c(cc3CC3COC(=O)C32)OCO4)cc(OC)c1O (configuration not stated)	47.8	·	·	·	·
CC(=O)OCC12CC(OC(=O)CC(C)C)C(C)=CC1OC1C(O)C(OC(C)=O)C2(C)C12CO2 (configuration not stated)	89.5*	·	·	·	·
N#CC1=C(N)Oc2c(c(=O)oc3ccccc23)C1c1ccc([N+](=O)[O-])o1 (configuration not stated)	-5.5	2.3	-8.0	11.0	-3.9
CC12CCC(=O)C=C1CC(O)C1C2CCC2(C)C1CCC2(C)O (configuration not stated)	0.6	·	·	·	·
O=[N+]([O-])c1cc(Cl)c(O)c(-[n+]2c(-c3ccccc3)cc(-c3ccccc3)cc2-c2ccccc2)c1	-0.9	13.6	14.1	-0.6	4.5
c1ccc2c3c([nH]c2c1)C1(CCNCC1)NCC3	8.6	17.8	87.5*	6.8	1.5
CC12C=CC(=O)CC1CCC1C2CCC2(C)C(O)C(O)CC12 (configuration not stated)	0.7	·	·	·	·
CCOc1cc(CN2CCN(C(=O)Cc3ccccc3)CC2)ccc1OC	4.0	16.6	·	-6.7	-6.3
COC1CCC(OC2CC(C3(C)CCC4(CC(O)C(C)C(C(C)/C=C(\C)C(=O)C(C)CC(C)C(=O)O)O4)O3)OC3(OC(C4OC(O)(CO)C(C)CC4C)CC3C)C2C)OC1C (configuration not stated)	77.0*	·	·	·	·
O=c1[nH]c2ccccc2o1	-2.3	9.4	0.3	10.8	1.1
CCCCCCOc1ccc(CN2CCN(C)CC2)cc1	33.5	39.8	108.7*	-113.0	-102.6
COC(=O)C1=C(c2cccc(OCc3ccccc3)c2)C[C@@H]2CC[C@H]1N2C(=O)NCc1ccc2[nH]ccc2c1	9.1	22.7	2.1	-1.8	-4.1
O=C1NC2C(O)C(O)C(O)C(O)C2c2cc3c(c(O)c21)OCO3 (configuration not stated)	71.9*	·	·	·	·
SMILES	Gli-Sufu block	Mdm2 MdmX PPI	Beta apoptosis	697 NFkB inh	Jurkat NFkB inh
CN1C2CCC1/C(=C/c1ccccn1)C(=O)/C2=C\c1ccccn1	47.8	·	99.7*	·	·
Nc1ccc(CCN2CCCC2)cc1	5.2	-6.0	2.5	0.0	-4.0
CN(C(=O)c1ccc(Cl)nc1)C1(c2ccccc2Cl)CCCCC1=O (configuration not stated)	-0.2	5.5	·	16.3	3.7
N#CC1c2ccccc2-n2nncc2CN1Cc1cc(Cl)cc(Cl)c1 (configuration not stated)	25.5	·	·	·	·
c1ccc2c(CN3CCCCCC3)c[nH]c2c1	20.3	22.6	99.8*	-9.4	0.3
Cc1ccc(N2C(=O)NC(=O)/C(=C/c3cnn(-c4ccc(C)cc4)c3)C2=O)cc1	-18.8	-1.3	85.2*	-50.2	4.0
